Test systems include RPMI-8226 leukemia; OVCAR-8 ovarian; OVCAR-5 ovarian; OVCAR-4 ovarian; SK-OV-3 ovarian; IGROV1 ovarian; OVCAR-3 ovarian; HS 578T breast; NCI/ADR-RES ovarian; T-47D breast.
What all share (assay): NCI-60 one-dose screen, 48 h (100 = growth as untreated, 0 = no growth, -100 = all killed)
Common to all, as to conditions: 10 µM

This is part of a sample that, as a whole, favours compounds with a hit. Of some 83,000 tested, about 20% had one in any assay.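 Note: values are percent growth. 100 is the growth of untreated cells, values between 100 and 0 indicate rising inhibition; between -100 and 0 indicates cell death.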 A number with no mark means an inactive call. Active and inactive are the calls of the source. How the source made its calls: active means growth percent below 10; inactive means the rest.

Turning to `Cc1cc(=O)[nH]c(N/N=C/c2ccccc2O)n1`, the growth was 68.6% in the assay on RPMI-8226 leukemia; 83.3% in the assay on OVCAR-8 ovarian; 95.2% in the assay with OVCAR-5 ovarian; 22.4% with OVCAR-4 ovarian; 78.3% in the assay with SK-OV-3 ovarian; 59.6% with IGROV1 ovarian. The growth in the assay with OVCAR-3 ovarian was 6.7% (active); in the assay on HS 578T breast it was 104%; in the assay with NCI/ADR-RES ovarian, 16.3%; in the assay on T-47D breast it was 48.7%.
`FC(F)(F)c1ccc(-c2cnc(Cl)nc2N2CCC3(CC2)OCCO3)cc1`: the growth was 76.3% in the assay with RPMI-8226 leukemia; 95% with OVCAR-8 ovarian; 92.9% with OVCAR-5 ovarian; 89.9% with OVCAR-4 ovarian; 88.9% in the assay on SK-OV-3 ovarian; 83.6% in the assay with IGROV1 ovarian. Moreover, the growth with OVCAR-3 ovarian is 96%; in the assay on HS 578T breast, 105%; in the assay on NCI/ADR-RES ovarian, 87.4%; in the assay with T-47D breast, 88.8%.
On to `CCOC(=O)C(CSC(c1ccccc1)(c1ccccc1)c1ccccc1)NC(=O)C(CSC(c1ccccc1)(c1ccccc1)c1ccccc1)NC(c1ccccc1)(c1ccccc1)c1ccccc1` (stereo not given), for which the growth with RPMI-8226 leukemia was 105%; in the assay on OVCAR-8 ovarian, 95.6%; in the assay on OVCAR-5 ovarian, 106%; in the assay on OVCAR-4 ovarian, 105%; in the assay with SK-OV-3 ovarian, 109%; in the assay with IGROV1 ovarian, 115%. The growth with OVCAR-3 ovarian is 119%; in the assay on HS 578T breast it was 99.5%; in the assay with NCI/ADR-RES ovarian, 109%; with T-47D breast, 108%.
Consider `Clc1ccc2c(NCCCNc3nccc(Nc4ccc(Br)cc4)n3)ccnc2c1`, for which the growth with RPMI-8226 leukemia is -59.9% (active); with OVCAR-8 ovarian it was -65.2% (active); in the assay on OVCAR-5 ovarian it was 15.3%; in the assay on OVCAR-4 ovarian, -9.2% (active); in the assay with SK-OV-3 ovarian it was -44.1% (active); with IGROV1 ovarian it was 24.2%. The growth is -22.8% (active) in the assay with OVCAR-3 ovarian, -56% (active) in the assay on HS 578T breast, 0.467% (active) with NCI/ADR-RES ovarian and -56.2% (active) with T-47D breast.
As for `Cc1ccc(Nc2cc(C)nc(NCCCNc3ccnc4cc(Cl)ccc34)n2)cc1`, the growth was -63.8% (active) in the assay on RPMI-8226 leukemia; -60.7% (active) in the assay on OVCAR-8 ovarian; 1.62% (active) in the assay on OVCAR-5 ovarian; -26.1% (active) in the assay with OVCAR-4 ovarian; -47.5% (active) with SK-OV-3 ovarian; 7.69% (active) with IGROV1 ovarian. In addition, the growth was -79.9% (active) with OVCAR-3 ovarian, -58.6% (active) in the assay with HS 578T breast, -33% (active) with NCI/ADR-RES ovarian and -73% (active) in the assay on T-47D breast.
On to `Clc1cccc(-c2nc(-c3cccs3)no2)c1`, for which the growth in the assay with RPMI-8226 leukemia is 93.7%; in the assay with OVCAR-8 ovarian it was 107%; in the assay with OVCAR-5 ovarian, 108%; in the assay with OVCAR-4 ovarian, 65.8%; with SK-OV-3 ovarian, 106%; in the assay with OVCAR-3 ovarian, 104%. Moreover, the growth was 136% in the assay on HS 578T breast and 107% in the assay on NCI/ADR-RES ovarian.
On to `COC(=O)C(=C\c1ccc2c(c1)OCO2)/C(=C/c1ccc2c(c1)OCO2)C(=O)OC`, for which the growth in the assay on RPMI-8226 leukemia was 98.7%; in the assay on OVCAR-8 ovarian, 103%; in the assay with OVCAR-5 ovarian, 98.9%; in the assay with OVCAR-4 ovarian it was 106%; in the assay with SK-OV-3 ovarian, 105%; in the assay with IGROV1 ovarian, 87.1%. Moreover, the growth in the assay with HS 578T breast was 106%; with NCI/ADR-RES ovarian, 96.4%; with T-47D breast, 89.2%.
Take `CCOC(=O)CNC(=O)CCCCSc1ncnc2nc[nH]c12`: the growth is 107% with RPMI-8226 leukemia; 108% in the assay on OVCAR-8 ovarian; 90.1% with OVCAR-5 ovarian; 111% in the assay with OVCAR-4 ovarian; 115% in the assay on SK-OV-3 ovarian; 112% in the assay on OVCAR-3 ovarian. Besides, the growth with HS 578T breast is 107%; in the assay on NCI/ADR-RES ovarian, 97.3%; with T-47D breast, 100%.
Turning to `COc1cc(/C(=C2/O[C@@H]([C@H]3COC(C)(C)O3)[C@H]3OC(C)(C)O[C@@H]23)c2ccc3ccccc3c2)cc(OC)c1OC`, the growth in the assay on RPMI-8226 leukemia was 36.8%; in the assay on OVCAR-8 ovarian, 18.9%; in the assay on OVCAR-5 ovarian it was 38.2%; in the assay with OVCAR-4 ovarian, 25.7%; with SK-OV-3 ovarian it was 51.4%; with IGROV1 ovarian it was 21.4%. Moreover, the growth was -6.76% (active) in the assay on OVCAR-3 ovarian and 25.9% in the assay with NCI/ADR-RES ovarian.
Take `COc1cc(/C=C\c2cc(OC)c(OC)c(OC)c2)cc(NS(=O)(=O)c2ccc(Cl)cc2)c1OC`: the growth was 9.59% (active) in the assay with RPMI-8226 leukemia; 17.1% in the assay on OVCAR-8 ovarian; 45% with OVCAR-5 ovarian; 58.4% with OVCAR-4 ovarian; 28.2% in the assay on SK-OV-3 ovarian; 46.8% in the assay on IGROV1 ovarian. Besides, the growth is 10.3% with OVCAR-3 ovarian, 1.49% (active) in the assay with HS 578T breast, 12.8% in the assay with NCI/ADR-RES ovarian and 55.3% with T-47D breast.
Consider `COc1ccc2nc3cc(Cl)ccc3c(NCCNCC(C)O)c2c1` (stereo not given), for which the growth was 19.8% with RPMI-8226 leukemia; 17.1% in the assay with OVCAR-8 ovarian; 24.6% in the assay on OVCAR-5 ovarian; 37% with OVCAR-4 ovarian; 37.5% in the assay with SK-OV-3 ovarian; 26.2% with IGROV1 ovarian. For the same compound, the growth was 67.2% with HS 578T breast, 51.9% in the assay with NCI/ADR-RES ovarian and 25.9% in the assay with T-47D breast.
With `O=C(CC(C(=O)c1ccccc1)N1CCOCC1)c1ccccc1` (stereo not given), the growth is 40.5% in the assay with RPMI-8226 leukemia; 97.3% in the assay with OVCAR-8 ovarian; 95.5% with OVCAR-5 ovarian; 106% in the assay with OVCAR-4 ovarian; 98.3% with SK-OV-3 ovarian; 106% in the assay with IGROV1 ovarian. Moreover, the growth in the assay with HS 578T breast is 99%; in the assay with NCI/ADR-RES ovarian it was 98%; in the assay with T-47D breast, 72.1%.
`CCN(CC)CCSCCCNc1c2ccc(Cl)cc2nc2ccc(OC)cc12`: the growth was -22.9% (active) with RPMI-8226 leukemia; -29.3% (active) with OVCAR-8 ovarian; -16.7% (active) with OVCAR-5 ovarian; -34.1% (active) in the assay with OVCAR-4 ovarian; -1.76% (active) in the assay on SK-OV-3 ovarian; -18.7% (active) in the assay on IGROV1 ovarian. Moreover, the growth with HS 578T breast is 6.72% (active); in the assay with NCI/ADR-RES ovarian it was 1.58% (active); in the assay on T-47D breast it was -32.8% (active).
`COc1cc2cc3c(nc2cc1OC)CCN3Cc1ccc(NC(=O)Nc2cc(C(F)(F)F)cc(C(F)(F)F)c2)cc1`: the growth in the assay with RPMI-8226 leukemia is 54.2%; with OVCAR-8 ovarian it was 61.7%; with OVCAR-5 ovarian, 92.6%; with OVCAR-4 ovarian, 80.5%; in the assay with SK-OV-3 ovarian, 95.2%; in the assay with IGROV1 ovarian, 84.3%. In addition, the growth is 51.6% in the assay on OVCAR-3 ovarian, 77.4% in the assay on HS 578T breast, 60.5% in the assay on NCI/ADR-RES ovarian and 71.5% in the assay with T-47D breast.
In the case of `N=C1c2nc3n(c2C(=O)c2nc4n(c21)CCCC4)CCCC3`, the growth in the assay on RPMI-8226 leukemia was 82.2%; with OVCAR-8 ovarian, 91.5%; in the assay with OVCAR-5 ovarian, -57.8% (active); in the assay on OVCAR-4 ovarian it was 96.2%; with SK-OV-3 ovarian, 95%; in the assay with OVCAR-3 ovarian, 98.4%. The growth in the assay with HS 578T breast is -28.7% (active); in the assay with NCI/ADR-RES ovarian, 85.7%; in the assay with T-47D breast, 71.9%.

For the origin of these results see PubChem BioAssay (NCI).
